Consider 10 molecules from PubChem BioAssay (EPA / NIEHS).

Structures are written as SMILES. Inconclusive results are not listed. Activity calls are given as the source filed them. The calls were made as follows: active = hit-call score of the fitted dose curve at least 0.9, where 1 is the maximum; inconclusive = response in the unintended direction; inactive = score below 0.9.

Sequence of AR (gene 367) (P10275 whole entry, looked up): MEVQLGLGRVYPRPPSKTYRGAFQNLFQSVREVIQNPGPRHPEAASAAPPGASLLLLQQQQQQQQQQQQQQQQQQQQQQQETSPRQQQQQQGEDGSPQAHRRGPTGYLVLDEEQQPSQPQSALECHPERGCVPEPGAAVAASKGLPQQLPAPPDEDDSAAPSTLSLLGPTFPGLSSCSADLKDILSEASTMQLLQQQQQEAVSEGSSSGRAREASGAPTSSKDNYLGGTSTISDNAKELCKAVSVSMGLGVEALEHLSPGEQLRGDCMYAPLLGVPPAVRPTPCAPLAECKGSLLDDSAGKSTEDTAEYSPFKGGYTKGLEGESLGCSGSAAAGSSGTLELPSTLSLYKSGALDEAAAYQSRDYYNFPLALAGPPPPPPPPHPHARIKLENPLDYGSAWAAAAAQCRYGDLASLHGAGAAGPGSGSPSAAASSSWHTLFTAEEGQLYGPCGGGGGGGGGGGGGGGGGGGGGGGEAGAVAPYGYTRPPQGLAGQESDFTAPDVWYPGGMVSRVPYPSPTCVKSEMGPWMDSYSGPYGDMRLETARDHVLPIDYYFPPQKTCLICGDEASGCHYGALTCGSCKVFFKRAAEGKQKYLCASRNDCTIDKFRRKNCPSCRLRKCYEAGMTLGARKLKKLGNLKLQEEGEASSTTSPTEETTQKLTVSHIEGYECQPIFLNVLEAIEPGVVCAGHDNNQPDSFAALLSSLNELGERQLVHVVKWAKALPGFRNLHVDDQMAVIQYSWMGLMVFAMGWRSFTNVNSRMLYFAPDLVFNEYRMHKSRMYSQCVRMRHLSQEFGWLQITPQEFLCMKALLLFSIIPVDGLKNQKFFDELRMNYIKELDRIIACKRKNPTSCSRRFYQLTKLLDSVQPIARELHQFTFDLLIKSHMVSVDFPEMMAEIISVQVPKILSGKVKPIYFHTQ

The test deals with AR (gene 367) (UniProt P10275). Description: ACEA_AR_agonist_80hr: ACEA Biosciences xCELLigence Real-Time Cell Analysis on Androgen Receptor Agonism for Proliferation (AID 2283783).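 Also: hits increase impedance growth signal above DMSO baseline.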 The protocol:
ACEA_AR_agonist is a cell-based, single-readout assay that uses 22Rv1, a human prostate cancer cell line, with measurements taken at 80 hours after chemical dosing in a 384-well plate, although TO5 and TO6 (mc0.srcf) used a 96-well plate. Differences in plate size can be ignored given data normalization.ACEA_AR_agonist_80hr is one of two assay component(s) measured or calculated from the ACEA_AR assay. It is designed to make measurements of real-time cell-growth kinetics, a form of growth reporter, as detected with electrical impedance signals by Real-Time Cell Electrode Sensor (RT-CES) technology.Data from the assay component ACEA_AR_agonist_80hr was analyzed in the positive analysis fitting direction relative to DMSO as the negative control and baseline of activity. Using a type of growth reporter, measures of the cells for gain-of-signal activity can be used to understand the signaling at the pathway-level as they relate to the geneAR Furthermore, this assay endpoint can be referred to as a primary readout, because this assay has produced multiple assay endpoints where this one serves a signaling function. To generalize the intended target to other relatable targets, this assay endpoint is annotated to the nuclear receptor intended target family, where the subfamily is steroidal.
The xCELLigence system Multi-E-Plate stations were used to measure the time-dependent response to chemicals. Each compound was tested in an eight-point, 1:4 serial dilution series starting at a maximum final concentration of 100 uM. A maximum starting concentration of 0.5% DMSO was present in the 100 uM chemical samples and was diluted along with the test article dilution series. The screen was performed in biological duplicate using two separate, 96-well, E-Plates 96 for each dilution series (n = 2). Positive controls (MG132 and testosterone) and a negative control (assay media) were tested in quadruplicate on each testing plate. […] Reference compounds were tested with 8 concentrations with 1:5 serial dilutions. All screening was carried out by ACEA Biosciences, Inc. (San Diego, CA). 22Rv1 cells purchased from ATCC were maintained in media supplemented with 10% fetal bovine serum (FBS). Before screening, 22Rv1 cells were preconditioned in assay medium. Cells were then detached and seeded in E-Plates 96 in assay medium. After overnight monitoring of growth once every hour, compounds were added to […] cells and remained in the medium until the end of the experiment. Cellular responses were then recorded once every 5 min for the first 5 h, and once every hour for an additional 100 h.
Turning to `COc1cc2c(c(OC)c1OC)-c1ccc(OC)c(=O)cc1[C@@H](NC(C)=O)CC2`, the molecule was called inactive. Same read-out and setting: with `COc1cc(C(C)C)c2c(c1)S(=O)(=O)N(COc1cc(=O)n3cccc(OCCN4CCCCC4)c3n1)C2=O` the entry was “inactive”; with `CCCCOC(=O)c1ccccc1`, “inactive”; with `OCCOCCOCCO`, “inactive”. On the same count and under the same terms, the same measure for `CCCCCCOC(=O)CC(CC(=O)OCCCCCC)(OC(=O)CCC)C(=O)OCCCCCC`: “inactive”.

For the molecule `CCN(CC)C(=S)SSC(=S)N(CC)CC`, the outcome was inactive. Turning to `CCc1cccc(CC)c1N`, the molecule was called inactive.

Turning to `CCCCC(CC)C(=O)OCCOCCOCCOC(=O)C(CC)CCCC` (stereo not given), the outcome was inactive. The AC50 is the concentration giving half of the maximal activity seen. As to `Cc1nc(-c2ccccn2)ncc1C(=O)Nn1cc(C)c2cc(F)ccc21`, the AC50 is 427 pM (active). For the molecule `CCCCCCCCCCCCCCCCOS(=O)(=O)O`, the outcome was inactive.
